Here are results for 11 molecules from PubChem BioAssay.

Structures are written as SMILES. Activity calls are given as the source filed them. Unless noted, no rule for the calls is given here.

Assay [1] in a line: HepG2 liver cancer cell viability effects, profiling panel, resazurin fluorescence, 24 h, PK04 Diversity Set (AID 1172). Also: test concentration not given here. Particulars: higher = more signal.
Assay [2] can be described thus: basal S. cerevisiae growth modulation, no modifier, primary screen, OD600, strain BY4716, 24 h, basal condition (AID 1173). As to conditions: OD600, 24 h, higher = more signal, called active from +8 up or from −8 down.
Assay [3] can be described thus: MM1S myeloma cell viability, profiling panel, resazurin fluorescence, basal, 24 h, PK04 Diversity Set (AID 1174).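 Also: MM1S multiple myeloma cell line; test concentration not given here.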 Particulars: higher = more signal, called active from +8 up or from −8 down. (Resazurin is reduced to fluorescent resorufin, in cell work by metabolically active cells.)
The target of assay [4] is Dihydroorotate dehydrogenase (quinone), mitochondrial (Plasmodium falciparum (isolate 3D7)) (UniProt Q08210). The assay is described as follows: PfDHODH enzyme inhibitors, primary screen, biochemical, C-terminal His tag, absorbance 600 nm (AID 1175).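 Also: recombinant parasite enzyme with a five histidine tag at its C terminus; test concentration not given here.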 As to conditions: DCIP absorbance 600 nm, higher = more signal, called active from +8 up or from −8 down.
Dihydroorotate dehydrogenase (quinone), mitochondrial (Plasmodium falciparum (isolate 3D7)), sequence (Q08210 whole entry, looked up): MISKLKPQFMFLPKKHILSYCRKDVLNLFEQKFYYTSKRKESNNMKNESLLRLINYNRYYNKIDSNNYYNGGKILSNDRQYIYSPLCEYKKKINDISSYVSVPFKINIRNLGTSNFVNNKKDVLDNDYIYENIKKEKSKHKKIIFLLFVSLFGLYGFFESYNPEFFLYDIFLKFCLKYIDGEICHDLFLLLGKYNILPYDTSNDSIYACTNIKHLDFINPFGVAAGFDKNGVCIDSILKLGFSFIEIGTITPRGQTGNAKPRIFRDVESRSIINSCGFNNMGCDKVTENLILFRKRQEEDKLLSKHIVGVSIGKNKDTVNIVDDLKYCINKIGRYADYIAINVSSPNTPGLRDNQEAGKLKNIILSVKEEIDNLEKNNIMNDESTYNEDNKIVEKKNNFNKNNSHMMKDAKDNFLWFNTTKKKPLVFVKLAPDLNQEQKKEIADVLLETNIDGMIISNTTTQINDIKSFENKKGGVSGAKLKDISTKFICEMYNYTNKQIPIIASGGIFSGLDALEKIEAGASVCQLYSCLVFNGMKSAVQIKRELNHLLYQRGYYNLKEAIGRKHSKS
Assay [5] is described as follows: P. aeruginosa biofilm formation inhibitors, primary screen, strain PAO1, LB-PBS medium, absorbance 600 nm (AID 1176). Also: test concentration not given here. Particulars: P. aeruginosa PAO1 growth/biofilm, A600, 12 h; higher = more signal.
Assay [6] is described as follows: S. cerevisiae RM11-1a growth modifiers, primary screen, strain RM11-1a, OD600, basal, 24 h (AID 1177).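 Also: cultures grown under basal conditions with no added stressor; test concentration not given here.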 As to conditions: OD600, 24 h, higher = more signal, called active from +8 up or from −8 down.
A short description of assay [7]: E. coli acrAB mutant growth effects, primary screen, E. coli filamentation inducers, strain DRC39, OD650, 24 h (AID 1178).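 Also: growth measured as culture turbidity by optical density at 650 nm; test concentration not given here.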 As to conditions: higher = more signal, called active from +8 up or from −8 down.
Assay [8] in a line: E. coli acrAB mutant growth effects, primary screen, E. coli filamentation inducers, strain DRC39, OD650, 48 h (AID 1179).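 Also: screen aims at cell division blockers that make cells filament.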 As to conditions: E. coli DRC39 delta-acrAB growth, higher = more signal, called active from +8 up or from −8 down.
Assay [9] in a line: RPMI8226 myeloma cell viability, profiling panel, resazurin fluorescence, basal, 24 h, PK04 Diversity Set (AID 1180).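 Also: RPMI8826 multiple myeloma cell line at 5000 cells per well; test concentration not given here.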 Particulars: higher = more signal.
The target in assay [10] is E3 ubiquitin-protein ligase XIAP (Homo sapiens) (UniProt P98170). Kind of assay: XIAP binders, primary screen, biophysical, small-molecule microarray, fluorescence 635 nm (AID 1181).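 Also: score merges 667 nm emission and signal to noise over triplicate slides.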 Particulars: small-molecule microarray binding, higher = more signal.
E3 ubiquitin-protein ligase XIAP (Homo sapiens), sequence (P98170 whole entry, looked up): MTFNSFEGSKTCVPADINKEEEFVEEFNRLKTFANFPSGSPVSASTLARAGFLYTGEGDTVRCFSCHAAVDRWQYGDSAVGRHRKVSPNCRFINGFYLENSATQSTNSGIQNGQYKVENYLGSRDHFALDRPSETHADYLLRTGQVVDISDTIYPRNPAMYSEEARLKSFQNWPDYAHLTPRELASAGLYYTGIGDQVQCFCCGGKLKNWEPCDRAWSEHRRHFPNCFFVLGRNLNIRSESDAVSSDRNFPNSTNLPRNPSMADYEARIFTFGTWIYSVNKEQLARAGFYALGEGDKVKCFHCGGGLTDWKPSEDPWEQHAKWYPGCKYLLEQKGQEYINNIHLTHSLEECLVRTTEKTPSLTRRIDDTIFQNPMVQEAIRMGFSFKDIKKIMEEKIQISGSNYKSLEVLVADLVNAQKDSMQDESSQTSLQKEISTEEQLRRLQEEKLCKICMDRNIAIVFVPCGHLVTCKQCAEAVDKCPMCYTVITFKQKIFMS

Regarding `COc1ccc(-c2cc3c(c(Cc4ccccc4)n2)[Si](C(C)C)(C(C)C)OC3)cn1`, the z-score in assay [1] was 0.177; in assay [2], -0.652 (inactive); in [3], -0.141 (inactive); in assay [5] it was 0.0429 (inactive); in assay [6], 2 (inactive); in assay [7], 0.184 (inactive). Moreover, the values for the z-score in [8] and in [9] were 0.0876 (inactive) and 0.626, respectively. In addition, the composite z-score in assay [4] is 0.653 (inactive); in [10] it was -0.0749.
Turning to `O=C1OCC=C[C@H]2OC34C=CCN(CCN5CCOCC5)C(=O)[C@H]3N(CCO)C(=O)[C@@H]4[C@@H]12` (stereo not given in full), the z-score is 0.226 in assay [1]; -0.0819 (inactive) in assay [2]; -0.176 (inactive) in [3]; -0.608 (inactive) in assay [5]; -0.31 (inactive) in assay [6]; -0.533 (inactive) in assay [7]. In addition, the z-score in assay [8] is -0.385 (inactive); in [9] it was -0.386. For the same molecule, the values for the composite z-score in [4] and in assay [10] were -0.424 (inactive) and -0.28, respectively.
For `COC(=O)C(CC#Cc1ccc2c(c1)[C@]1(C(=O)N2)[C@H](c2ccccc2OCCO)N2[C@H](c3ccccc3)[C@H](c3ccccc3)OC(=O)[C@H]2[C@@H]1C(=O)O)C(=O)OC`, the z-score in [1] was 0.622; in [2], -0.502 (inactive); in assay [3], 1.39 (inactive); in assay [5], 1.96 (inactive); in assay [6], 2.98 (inactive); in [7], 0.84 (inactive). Further, the z-score in assay [8] was 0.905 (inactive); in assay [9], -0.259. In addition, the composite z-score was -5.13 (inactive) in assay [4] and 0.0533 in assay [10].
With `Cc1c(NC(=O)/C(C#N)=C/c2cccc([N+](=O)[O-])c2)c(=O)n(-c2ccccc2)n1C`, the z-score in assay [1] is 0.131; in assay [2], -0.701 (inactive); in [3], -1.34 (inactive); in assay [5], 0.972 (inactive); in assay [6], -2.91 (inactive); in [7] it was 1.48 (inactive). The values for the z-score in assay [8] and in [9] were 0.837 (inactive) and 0.246, respectively. For the same molecule, the values for the composite z-score in [4] and in [10] were -2.58 (inactive) and 0.248, respectively.
On to `COc1cc2c(cc1O)C=[N+](Cc1cc3c(cc1Br)OCO3)CC2`, for which the z-score in assay [1] was -0.532; in assay [2] it was 0.384 (inactive); in [3], -1.29 (inactive); in [5], 0.0898 (inactive); in assay [6] it was 0.593 (inactive); in assay [7] it was -0.31 (inactive). Besides, the z-score in assay [8] is -0.3 (inactive); in assay [9] it was -0.566. Also, the figures for the composite z-score in assay [4] and in assay [10] were 0.707 (inactive) and -0.252, respectively.
Turning to `C=C(CCCC)/C(=C/C[C@@H](OC(C)=O)c1ccccc1OCCO)c1cc(C(=O)OC)ccc1OC`, the z-score is 0.937 in [1]; -0.746 (inactive) in [2]; -0.909 (inactive) in assay [3]; 0.367 (inactive) in [5]; 0.724 (inactive) in assay [6]; 1.5 (inactive) in [7]. The z-score is 1.04 (inactive) in [8] and 0.627 in assay [9]. Besides, the results for the composite z-score in assay [4] and in assay [10] were -0.04 (inactive) and -0.02, respectively.
For the molecule `COCCOC(=O)N1C(=O)[C@@]2(c3cc(C#CCCO)ccc31)[C@H](c1ccc(O)cc1)N1[C@H](c3ccccc3)[C@H](c3ccccc3)OC(=O)[C@H]1[C@@H]2C(=O)N1CCN(c2ncccn2)CC1`, the z-score in assay [1] is 1.36; in [2] it was 0.467 (inactive); in assay [3] it was -0.0402 (inactive); in [5], 0.541 (inactive); in assay [6], 0.035 (inactive); in [7], -0.235 (inactive). Besides, the figures for the z-score in [8] and in assay [9] were -0.62 (inactive) and 0.783, respectively. In addition, the composite z-score in assay [4] was -0.235 (inactive); in assay [10] it was 0.17.
Turning to `O=C1O[C@@H](c2ccccc2)[C@@H](c2ccccc2)N2[C@@H](c3ccc(OCCO)cc3)[C@]3(C(=O)Nc4ccc(C#CC5=CCCCC5)cc43)[C@@H](C(=O)N3CCCCCCC3)[C@H]12`, the z-score in assay [1] is -0.399; in assay [2], 0.593 (inactive); in assay [3] it was 0.0902 (inactive); in [5] it was 1.77 (inactive); in [6] it was 0.911 (inactive); in assay [7] it was -1.32 (inactive). The values for the z-score in assay [8] and in assay [9] were 0.0745 (inactive) and 0.152, respectively. In addition, the composite z-score in assay [4] is -0.73 (inactive); in [10] it was 0.642.
As to `CC(C)CN1C(=O)[C@@]2(c3ccc([N+](=O)[O-])cc3)CC(=O)N(C3CCCCC3)[C@@H]2c2ccc(CO)cc21`, the z-score in assay [1] was -0.321; in assay [2] it was 0.669 (inactive); in assay [3] it was -0.248 (inactive); in [5], 0.292 (inactive); in assay [6] it was 0.488 (inactive); in assay [7], 0.0743 (inactive). Moreover, the z-score in assay [8] is 0.922 (inactive); in [9] it was -0.323. The composite z-score is -13.6 (active) in assay [4] and 0.119 in assay [10].
`COC(=O)[C@@]1(Cc2ccc(F)cc2)[C@H]2c3cc(C(=O)N(C)C)n(Cc4cc(C)n(C)n4)c3C[C@H]2CN1C(=O)c1ccccc1`: the z-score in [1] was -0.806; in [2], -0.169 (inactive); in assay [3] it was -0.943 (inactive); in assay [5] it was 0.495 (inactive); in [6], -0.0352 (inactive); in assay [7], -0.431 (inactive). In addition, the z-score in [8] was -0.851 (inactive); in assay [9], -0.856. The figures for the composite z-score in assay [4] and in [10] were -0.368 (inactive) and 0.473, respectively.
With `C=CCC(OC(C)=O)[C@@H]1[C@@H](N(Cc2cc3ccccc3o2)C(=O)Cc2ccc(OC)cc2)c2cc(OCCCO)ccc2N1C(=O)c1ccc2ccccc2c1` (stereo not given in full), the z-score was -1.5 in assay [1]; -0.256 (inactive) in assay [2]; -0.0928 (inactive) in [3]; -0.227 (inactive) in assay [5]; -0.226 (inactive) in [6]; -0.629 (inactive) in assay [7]. Further, the z-score is -1.05 (inactive) in assay [8] and -0.516 in assay [9]. The composite z-score was 0.164 (inactive) in assay [4] and 0.0374 in [10].
